The record followed here is ChEMBL document CHEMBL3988442, “University of Dundee, Small-Polar-MMV Screening Library” (2021).

Assay [1] concerns the target T1, Aspartate--tRNA(Asp/Asn) ligase (Mycobacterium tuberculosis (strain ATCC 25618 / H37Rv)) (UniProt P9WFW3). Further: in the data most compounds retested in dose-response had high values.
T1 sequence (whole entry): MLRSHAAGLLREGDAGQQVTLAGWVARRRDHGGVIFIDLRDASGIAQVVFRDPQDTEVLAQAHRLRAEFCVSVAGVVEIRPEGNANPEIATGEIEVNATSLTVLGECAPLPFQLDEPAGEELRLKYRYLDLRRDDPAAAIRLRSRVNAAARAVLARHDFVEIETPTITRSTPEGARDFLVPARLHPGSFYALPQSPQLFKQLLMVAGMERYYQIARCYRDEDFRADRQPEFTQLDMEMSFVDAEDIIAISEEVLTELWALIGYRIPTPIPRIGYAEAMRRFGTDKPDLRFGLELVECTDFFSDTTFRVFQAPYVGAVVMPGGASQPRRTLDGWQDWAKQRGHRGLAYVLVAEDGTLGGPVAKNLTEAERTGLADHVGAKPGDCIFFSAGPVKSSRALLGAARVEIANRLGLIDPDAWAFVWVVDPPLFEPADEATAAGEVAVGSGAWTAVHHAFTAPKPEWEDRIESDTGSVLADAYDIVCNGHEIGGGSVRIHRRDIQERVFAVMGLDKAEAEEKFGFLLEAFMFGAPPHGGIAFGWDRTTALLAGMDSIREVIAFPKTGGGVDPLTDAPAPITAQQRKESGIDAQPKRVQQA
Kind of assay: Assay for Asp RNA synthetase-1 from Mycobacterium tuberculosis. It counts as functional. More on the design: scale not given: direction of the effect not stated beside the values. To be noted: 30 µM.

Assay [2] concerns the target Shiga toxin 2 (Escherichia coli O157:H7) (UniProt P09385+P09386). Description: E. coli 0.157:H7 Shiga Toxin SOP - stx2 screening assay. It counts as functional. More on the design: scale not given: direction of the effect not stated beside the values. The conditions noted are these: 30 µM.

`COCC1c2c(cnn2CC2CC2)CCN1Cc1cccs1` (stereo unspecified): the results for the Percent Effect in assay [1] and in assay [2] were -0.524% and 0.46%, respectively.
Take `Cc1nc(C)n(C2CCCN(C(=O)CCc3ccncc3)C2)n1` (stereo unspecified): the Percent Effect in assay [1] is -6.6%; in assay [2] it was 11.7%.
For the molecule `COCCN1CCCC(c2nc3c([nH]2)CC(C)(C)CNC3=O)C1` (stereo unspecified), the results for the Percent Effect in assay [1] and in assay [2] were 2.91% and 0.913%, respectively.
Consider `Cc1cc(C)n(C2CCCN(C(=O)Cc3csc(C)n3)C2)n1` (stereo unspecified), for which the results for the Percent Effect in assay [1] and in assay [2] were -6.85% and 5.9%, respectively.
As for `O=C(CN1CCCCC1C1OCCO1)Nc1ccc(F)c(F)c1` (stereo unspecified), the Percent Effect in assay [1] was determined as 3.65%; in assay [2], 3.89%.
For `COCCOCC(=O)Nc1ccc(Br)cc1F`, in that order: -5.06% and -5.97%.
For `COc1cccc(CN(C)C(=O)CN2CC(n3nc(C)cc3C)C2)c1`, in that order: 1.62% and -22.3%.
Taken in the same sequence, the figures for `CC(C)C(=O)NCc1cccc(N2CCCCC2=O)c1` were -1.01% and 6.13%.
For the molecule `Cc1noc(C)c1CN1C(=O)[C@H]2CC[C@@H]1CN(Cc1cccnc1N)C2`, the Percent Effect in assay [1] is 3.56%; in assay [2], -24.1%.
As for `CN1CC(c2ccccc2)CC12CCN(C(=O)c1c(Cl)cnn1C)CC2` (stereo unspecified), the results for the Percent Effect in assay [1] and in assay [2] were -1.22% and 17%, respectively.
With `CC(Cn1ccnc1)NC(=O)NCCNC(=O)C(C)C` (stereo unspecified), the Percent Effect stood at 1.08% in assay [1] and 11.8% in assay [2].
With `NC(=O)c1cc(C2CCCN(C(=O)CCc3ccsc3)C2)n[nH]1` (stereo unspecified), the Percent Effect in assay [1] is -5.77%; in assay [2], 21.2%.
Taken in the same sequence, the figures for `CC(C)c1cc(C(F)(F)F)n2nc(CCC(=O)O)nc2n1` were -1.46% and 52.4%.
Taken in the same sequence, the figures for `Cc1nn(C)c(Cl)c1C1CCCN1C(=O)c1ccc2c(c1)OCO2` (stereo unspecified) were -0.434% and 12%.
Consider `Cc1cc(C)n(C2CN(CC(O)COc3ccc(F)cc3)C2)n1` (stereo unspecified), for which the Percent Effect in assay [1] was -0.121%; in assay [2] it was 19.1%.
Taken in the same sequence, the figures for `Cc1cnc(NC(=O)N2CCCC2)s1` were 1.37% and 1.43%.
For `CCc1noc(C(C)N2CCN(Cc3noc(C)n3)CC2)n1` (stereo unspecified), in that order: -5.46% and -10.9%.
Taken in the same sequence, the figures for `CCC1CN(CCC(=O)N(C)C)CCN1CCOC` (stereo unspecified) were 2.89% and 22.5%.
`O=C(Cc1cccs1)N1CC[C@H]2[C@@H]1CCC(=O)N2c1cccnc1`: the results for the Percent Effect in assay [1] and in assay [2] were -1.62% and -9.24%, respectively.
For `COc1ccc(CNC(=O)N2CCC(Cc3cnn(C)c3)C2)cc1C` (stereo unspecified), in that order: -2.9% and 18%.
For `Cc1nc(C)n(CC2CN(CCOCC(F)(F)F)CCO2)n1` (stereo unspecified), in that order: 3.1% and 8.57%.
Taken in the same sequence, the figures for `Cc1cccc(S(=O)(=O)NCC(C)N2CCN(C)CC2)c1Cl` (stereo unspecified) were 1.52% and -12.1%.
For the molecule `O=C(Cc1ccsc1)N1C[C@@H]2CN(Cc3ccoc3)CCO[C@@H]2C1`, the figures for the Percent Effect in assay [1] and in assay [2] were -1.48% and -6.92%, respectively.
Taken in the same sequence, the figures for `CC(NC(=O)NCc1cccc(N2CCCC2=O)c1)c1ccccc1` (stereo unspecified) were -1.99% and 21.2%.
For `CN1CCN(C[C@@H]2OC[C@H]3CN(Cc4cccc(F)c4)CC[C@H]32)CC1`, in that order: -1.14% and 11.3%.
Taken in the same sequence, the figures for `CNc1nc(CNC(=O)Nc2cccc(F)c2C)cs1` were -2.59% and 17.1%.
As to `O=C(c1nc(=O)[nH][nH]1)N1CCCC(c2cc(C(F)(F)F)[nH]n2)C1` (stereo unspecified), the Percent Effect is -1.69% in assay [1] and -21.8% in assay [2].
As to `Cc1ccc(S(=O)(=O)N2C[C@H]3C[C@H](NC(=O)c4ccn(C)n4)[C@H]3C2)cc1`, the Percent Effect was 1.35% in assay [1] and -2.81% in assay [2].
Taken in the same sequence, the figures for `CC(O)CN1CCN(C(=O)CN(C)c2cnccn2)CC1` (stereo unspecified) were 4% and -8.23%.
With `CN1CCc2c(C#N)c(NCc3ccco3)n3cnnc3c2C1`, the values for the Percent Effect in assay [1] and in assay [2] were 6.08% and -1.51%, respectively.
For `O=C(NCc1ccccn1)N(Cc1ccc(F)cc1F)C1CC1`, in that order: -1.6% and 10.3%.
Taken in the same sequence, the figures for `O=C1C[C@H]2[C@@H](CCN2C(=O)Cc2cccs2)N1Cc1cccnc1` were -2.94% and -6.22%.
Consider `COCc1cccc(CNC(=O)CN2CCCC2c2noc(C)n2)c1` (stereo unspecified), for which the Percent Effect in assay [1] was -0.723%; in assay [2], 14.4%.
Regarding `COCCO[C@@H]1CCN(C(=O)c2ccc(C)o2)[C@@H]1Cc1cccnc1`, the Percent Effect is -0.436% in assay [1] and -14.3% in assay [2].
Taken in the same sequence, the figures for `CCc1c(C)nc2cc(C3CCN(Cc4ccccc4F)C3)nn2c1O` (stereo unspecified) were 4.45% and -125%.
As to `CNC(=O)C1(c2cnccn2)CCCN1C(=O)c1ccn(C)n1` (stereo unspecified), the values for the Percent Effect in assay [1] and in assay [2] were -7.79% and -1.47%, respectively.
As to `CC(C)NC(=O)N1CCC2(COCc3cnc(-c4cccnc4)nc32)C1` (stereo unspecified), the values for the Percent Effect in assay [1] and in assay [2] were -2.8% and 2.56%, respectively.
With `Cc1cc(C(=O)N2CCCCC2C)ccc1NCC(=O)N1CCOCC1` (stereo unspecified), the values for the Percent Effect in assay [1] and in assay [2] were -12.3% and -49.1%, respectively.
Taken in the same sequence, the figures for `CN(C)c1ccccc1C(=O)N1C[C@@H](CN2CCCCC2)[C@@H](CO)C1` were -5.26% and 17.7%.
With `CCc1nc(C2CCCN2C(=O)c2ccc3c(c2)nnn3CC)no1` (stereo unspecified), the figures for the Percent Effect in assay [1] and in assay [2] were -5.04% and 1.14%, respectively.
Take `CCNc1cc2c(nn1)CCN(C(=O)Cc1c(C)noc1C)C2`: the figures for the Percent Effect in assay [1] and in assay [2] were 0.225% and 16%, respectively.
Consider `COCC1CC2(CCN(C(=O)c3cccn3C)CC2)CN1C(C)C` (stereo unspecified), for which the Percent Effect in assay [1] was -3.53%; in assay [2], -6.37%.
For `Cc1cc(C(=O)NCCn2nc3ccccn3c2=O)[nH]n1`, in that order: -1.59% and -43.7%.
